According to the supplement of paper PMC3334620:
Over roughly 33,000 sequences, “E-score (-0.5 to 0.5)” has its median near -0.041; the highest 2% begin near 0.37. What follows is part of a selection rich in the highest values, with near analogues and random picks from the rest.

Molecular target: T1, Ecm22 (UniProt Q05958)
T1 sequence: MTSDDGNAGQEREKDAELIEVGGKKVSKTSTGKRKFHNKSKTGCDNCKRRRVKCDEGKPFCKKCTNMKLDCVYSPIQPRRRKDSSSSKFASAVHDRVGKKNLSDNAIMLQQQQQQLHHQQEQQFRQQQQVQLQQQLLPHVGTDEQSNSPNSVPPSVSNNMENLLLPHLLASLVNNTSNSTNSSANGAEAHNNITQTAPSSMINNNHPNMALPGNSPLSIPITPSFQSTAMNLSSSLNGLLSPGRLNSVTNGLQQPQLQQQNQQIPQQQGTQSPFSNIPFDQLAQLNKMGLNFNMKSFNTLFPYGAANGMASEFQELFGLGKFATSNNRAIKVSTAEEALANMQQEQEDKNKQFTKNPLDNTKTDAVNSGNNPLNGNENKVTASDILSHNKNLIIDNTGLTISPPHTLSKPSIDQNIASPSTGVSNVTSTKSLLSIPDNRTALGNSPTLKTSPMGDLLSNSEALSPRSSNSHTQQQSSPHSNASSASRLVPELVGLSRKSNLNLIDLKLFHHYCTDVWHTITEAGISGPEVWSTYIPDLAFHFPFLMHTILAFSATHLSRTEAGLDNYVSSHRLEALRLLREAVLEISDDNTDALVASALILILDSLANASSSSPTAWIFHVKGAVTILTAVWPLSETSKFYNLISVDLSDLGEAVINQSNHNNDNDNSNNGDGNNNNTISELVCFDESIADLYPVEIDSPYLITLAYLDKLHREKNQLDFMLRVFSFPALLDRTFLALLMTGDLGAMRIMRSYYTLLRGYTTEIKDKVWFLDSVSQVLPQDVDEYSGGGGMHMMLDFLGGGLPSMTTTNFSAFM
Experiment: PBM E-score (8-mer binding enrichment) (E-score (-0.5 to 0.5)); higher = stronger / more preferred TF binding
Conditions: protein concentration: 200 nM; construct: GST-full length
How it was run: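 GST-tagged yeast TFs (full-length or DNA-binding domain) were made by PURExpress in vitro transcription/translation and applied at about 100-200 nM to universal all-10-mer Agilent arrays. The arrays were made double-stranded by primer extension, on fresh or once-stripped slides. Bound protein was detected with fluorescent anti-GST, and scans were normalised with masliner. Each ungapped eight-base word, pooled with its reverse complement, received an E-score (modified Wilcoxon-Mann-Whitney statistic) from the Universal PBM Analysis Suite.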

| Sequence | PBM E-score |
| --- | --- |
| CTGCGTTC | 0.213 |
| AGGTACGC | 0.217 |
| ACCGTAGG | -0.172 |
| GGTACAAA | -0.0856 |
| AACCGTTA | 0.0731 |
| TGCTAACA | -0.0691 |
| AGCGTCCC | -0.145 |
| ACCGTAGC | 0.163 |
| AACGGCCT | 0.225 |
| CCGTTTAC | 0.416 |
| CCAAGCCC | -0.117 |
| AGTATGGA | -0.115 |
| CTGTCGTC | 0.161 |
| GACCCGTA | 0.24 |
| TCGTACAA | 0.49 |
| AAAGCAGG | -0.203 |
| AACCTTTC | -0.0282 |
| AGCGACTA | 0.161 |
| ACGCATAA | 0.0983 |
| CTTTACGA | 0.464 |
| CGTTAAAC | 0.392 |
| ATTAAACG | 0.449 |
| GTACGACA | 0.48 |
| CCCCTAGG | -0.307 |
| GTACGATA | 0.456 |

| Sequence | PBM E-score |
| --- | --- |
| CACGAGCA | 0.0712 |
| ACTCCAAC | -0.175 |
| GCGTACCC | 0.229 |
| CGTGGCGC | 0.0496 |
| ACCCACAA | 0.105 |
| GAATACGA | 0.432 |
| GAATCGTA | 0.38 |
| CAACGAAA | 0.278 |
| GCCCGTCC | -0.279 |
| GAGTACGA | 0.426 |
| AGATGGCG | -0.102 |
| GCGTATTA | 0.031 |
| TATACGGA | 0.439 |
| ATGATACA | -0.0736 |
| CGGTACGC | 0.315 |
| GGGGCAGA | -0.0715 |
| GAACCCGC | 0.0274 |
| CCGGTCTA | -0.0788 |
| TTCGACAA | 0.0503 |
| AGCAGCCT | -0.102 |
| AGAGACAT | -0.195 |
| CCCCGCCA | 0.0635 |
| TCAACTGA | -0.205 |
| AGTATATC | 0.122 |
| ACGTTTAG | 0.33 |

| Sequence | PBM E-score |
| --- | --- |
| AAGGTACC | -0.0364 |
| AAAGACGC | -0.118 |
| CGCCAGAC | 0.00345 |
| TCGCACGA | 0.183 |
| ATCGTTTG | 0.414 |
| ATAACGAC | 0.203 |
| ATTAAACA | -0.163 |
| CCGGTACC | -0.103 |
| ACGAAACC | 0.33 |
| GACTTAGC | -0.147 |
| CACGACTG | 0.0526 |
| TAAACGAA | 0.488 |
| CGGCCTCC | -0.0189 |
| CGTACACC | 0.37 |
| AATTCAGT | -0.189 |
| ACCGATAA | 0.116 |
| CGATCGTA | 0.437 |
| CCTAAACC | -0.00691 |
| CCCGTAAC | 0.189 |
| TAAACAAA | 0.114 |
| CGTTCAAC | 0.377 |
| CAAGACTC | -0.126 |
| AATTTACG | 0.303 |
| GACGACCA | 0.097 |
| AGACGACC | 0.0158 |

| Sequence | PBM E-score |
| --- | --- |
| AAGTTTTC | 0.0919 |
| CGACCTCG | 0.183 |
| AAGTACGA | 0.448 |
| ATCGTAAA | 0.436 |
| AGGTACGG | 0.424 |
| ACTAAACA | -0.273 |
| CCCGTACA | 0.368 |
| CGTACGAC | 0.444 |
| AAGGGCCC | -0.0372 |
| CCCTCAAC | -0.248 |
| AGCGCTGC | -0.158 |
| CTACGGAA | 0.0649 |
| ACTCGCAG | 0.0817 |
| ACGCAGGA | 0.108 |
| ATATACGC | 0.299 |
| CCCCGAAC | -0.0375 |
| GTTTAGTA | 0.271 |
| AGTACACG | 0.238 |
| CTGTCGAA | -0.00303 |
| CACGAAAG | -0.0739 |
| ACACGGCA | 0.108 |
| TGCGACAA | 0.141 |
| AGCGATAT | 0.222 |
| AAGGTACT | 0.0334 |
| TCACGAGA | 0.0348 |

| Sequence | PBM E-score |
| --- | --- |
| GGCGATAC | 0.0112 |
| CTCGTACA | 0.489 |
| AGAAACGC | -0.0375 |
| GCAGGACA | -0.0743 |
| AGCTCGTG | 0.182 |
| CGCGATCA | 0.179 |
| CGCTACGC | 0.138 |
| CACGATAG | -0.065 |
| ACGGTTAC | 0.255 |
| ACAACTGT | -0.148 |
| CCGGTCAC | -0.0785 |
| ATACGAAC | 0.474 |
| AACGTCGG | 0.17 |
| ACTTCGTC | 0.00917 |
| AAGATCAA | -0.0315 |
| ACGTTTCA | 0.107 |
| CCGAGGCG | 0.0444 |
| CGTAAATC | 0.349 |
| ACGTCGCG | 0.162 |
| ACCAGAAG | -0.0736 |
| CTAAGAAG | -0.0845 |
| CCGAGGTA | 0.176 |
| TAAGGATA | 0.00857 |
| CATACCAG | -0.0569 |
| AATTCGTA | 0.441 |

| Sequence | PBM E-score |
| --- | --- |
| AGTATAGA | 0.16 |
| ATACAGAG | -0.0254 |
| GAACGAAC | 0.453 |
| ACCACTGC | -0.25 |
| TCGCTTAA | 0.394 |
| GCACGTGC | -0.0189 |
| TAAACGCA | 0.292 |
| AGTTACGC | 0.071 |
| GGCGTACA | 0.16 |
| GAGCGAGC | 0.354 |
| GGTACAAC | 0.0714 |
| AGCATCGG | -0.0521 |
| ATTGCAGG | -0.00797 |
| TAGATAAA | 0.057 |
| AACGTCGT | 0.37 |
| AGAGAGAT | -0.163 |
| GACTTCGC | 0.232 |
| GTCTACCA | -0.215 |
| ACGAAATC | 0.285 |
| ACATGGGC | -0.263 |
| GTTCCGTA | 0.389 |
| AACGAGAT | 0.438 |
| ACCGTTTC | 0.187 |
| GACGAACA | 0.0113 |
| CACCCGCG | -0.0941 |

| Sequence | PBM E-score |
| --- | --- |
| CGGCGCAG | -0.0964 |
| AAGACGCG | -0.012 |
| TGTCGTAA | 0.428 |
| CTGAACGA | 0.456 |
| ATTACGAA | 0.349 |
| GCGAGCAA | 0.198 |
| ACACGAGT | 0.24 |
| GACGTTCA | 0.0272 |
| CCTAGAAG | -0.187 |
| AGAGGAAG | -0.167 |
| CGAGTACG | 0.392 |
| AGTTTAAA | 0.0639 |
| CTGGCGAC | -0.209 |
| AGGTCGTG | -0.13 |
| CACGAGAC | 0.0819 |
| ACCGAAGG | 0.107 |
| ATGAACGA | 0.453 |
| ACTCGCTC | 0.354 |
| CGTACCGC | 0.47 |
| CTATCGAA | 0.0456 |
| AGTACAGC | -0.113 |
| GCGAAGTA | 0.112 |
